Assay outcomes from PubChem BioAssay.
RE007 growth inh = less growth of the S. pombe RE007 Vpr strain; 360,000 tested, 0.21% active; Potency, µM (series often up to 92.2 µM), hits mostly inhibitors; AID 651644; S. pombe RE007 Vpr strain, BacTiter-Glo ATP luminescence, 24 h; active = well fitted falling curve with a large enough effect; inconclusive = small, poorly fitted or top-dose-only effect; inactive = no such curve, though single readings can be large or run the other way; also: nearly all actives have a fitted effect of over 50% in size
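Fission yeast RE007 carrying one integrated HIV-1 vpr copy, seeded at OD 0.01 in PMG+AL medium with 23 nL pinned compound. Grown 24 h at 30 degrees; viability read by BacTiter-Glo luminescence after 5 min.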
CHX counter = counter-screen hit for Shiga toxin inhibitors, cycloheximide; cell reporter, cycloheximide protein synthesis inhibition counterscreen; 300,000 tested, 12% active; max response, %; in the data active = max response mostly above about 13%, no sharp cut-off; inactive = mostly below about 14%; also: read at 38.3 µM for the half of the compounds with a filed dose
LmPK inhibitor = inhibitors of Leishmania mexicana pyruvate kinase. Potency, µM (highest dose often 57.5 µM), hits mostly inhibitors. Q27686. 290,000 tested, 0.37% active. purified LmPK, Kinase-Glo ATP luminescence, 1 h
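Pyruvate kinase activity monitored as ATP production (luciferase luminescence). Conditions: 0.1 nM enzyme, 0.5 mM PEP, 0.1 mM ADP, 1 h, RT; normalized against uninhibited and no-enzyme wells.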
Tb PYK inh = inhibitors of Trypanosoma brucei pyruvate kinase. TbPYK enzyme, Kinase-Glo Plus ATP luminescence, 45 min. 410,000 tested, 0.12% active. Q57TT1. Potency, µM (top dose mostly 76.8 µM), usual class: inhibitors; also: nearly all actives have a fitted effect of over 50% in size
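Luminescence from Kinase-Glo Plus, added after a 45-minute room-temperature reaction, served as the end-point read-out. The enzyme and substrate were preincubated with compound before ADP (130 uM final) initiated turnover. Concentration-effect curves came from normalized qHTS data.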
Giardia FBPA inh = blocks Giardia fructose-bisphosphate aldolase activity; A8B2U2; purified Giardia FBPA; Potency, µM (top dose mostly 59.6 µM), hits mostly inhibitors; 290,000 tested, 0.71% active; also: nearly all actives have a fitted effect of over 55% in size
Target sequence (A8B2U2 whole entry, looked up): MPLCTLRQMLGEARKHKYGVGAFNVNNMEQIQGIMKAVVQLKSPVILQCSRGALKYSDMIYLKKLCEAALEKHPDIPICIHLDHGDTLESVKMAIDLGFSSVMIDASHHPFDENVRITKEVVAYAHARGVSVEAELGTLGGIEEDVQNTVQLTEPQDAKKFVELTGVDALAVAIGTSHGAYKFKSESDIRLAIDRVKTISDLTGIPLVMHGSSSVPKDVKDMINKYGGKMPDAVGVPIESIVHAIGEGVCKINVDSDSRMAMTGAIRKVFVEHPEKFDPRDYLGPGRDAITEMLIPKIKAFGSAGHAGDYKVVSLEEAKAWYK
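Giardia FBPA (40 nM reagent) was preincubated 10 min at RT with compound (up to 57.5 uM final), then substrate plus GAPDH/TPI/NAD/arsenate coupling system with diaphorase/resazurin was added; resorufin fluorescence (525/598 nm) was read after 20 min.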
Shiga inhibitor = inhibitors of Shiga toxin in Vero cells. Vero cells, Shiga toxin protein synthesis inhibition reporter. 290,000 tested, 9.2% active. AID 2315. inhibition, % at 38.7 µM; in the data active = inhibition mostly above about 28%, no sharp cut-off; inactive = mostly below about 43%
Large screens that a line does not name were inactive. This excerpt belongs to a sample that is enriched for hits. Unless noted, calls follow the shape of the dose curve; as a rule, active = well fitted curve in the direction sought with a large enough effect; inconclusive = small, poorly fitted or top-dose-only effect, or another doubt; inactive = no such curve, though single readings can be large; an effect the other way counts as inactive or inconclusive.

CCOC(=O)c1cccc(NC(=O)CCS(=O)(=O)c2cccs2)c1	none
O=C1NC(=S)S/C1=C\C=C\c1ccc([N+](=O)[O-])o1	RE007 growth inh 40µM, CHX counter 80, Shiga inhibitor 92
Cn1c(CNc2nc3ccccc3n2C)nc2ccccc21	CHX counter 68, Shiga inhibitor 77
O=C(Cn1cc(C(=O)c2cccs2)c2ccccc21)Nc1ccc(Br)cc1	none (no result: RE007 growth inh, CHX counter, LmPK inhibitor, Giardia FBPA inh, Shiga inhibitor)
Cc1ccc(NC(=O)C2OCCc3ccccc32)cc1 (centres undefined)	CHX counter 40, Shiga inhibitor 79
Clc1ccc(-c2cn3cc(Br)ccc3n2)cc1Cl	CHX counter 51.5, Shiga inhibitor 102.9
CCCCn1c(N)c(N(CCOC)C(=O)c2ccc(-n3c(C)ccc3C)cc2)c(=O)[nH]c1=O	none (no result: CHX counter, LmPK inhibitor, Giardia FBPA inh, Shiga inhibitor)
COc1cc(-c2nc3ccccc3s2)ccc1O	CHX counter 45, LmPK inhibitor inconclusive, Shiga inhibitor 80
CC(=O)Nc1cccc(NC(=S)Nc2cccc3ccccc23)c1	CHX counter 44, Shiga inhibitor 84 (no result: Giardia FBPA inh)
CCN(CC)c1ccc(NC(=O)c2ccc(Br)o2)cc1	CHX counter 42.6
CCOc1ccc2c(c1)c(=O)c(C(=O)c1ccc(CC)cc1)cn2CC(=O)Nc1ccc2c(c1)OCCO2	none (no result: RE007 growth inh, CHX counter, LmPK inhibitor, Giardia FBPA inh, Shiga inhibitor)
COc1cc(SC)ccc1C(=O)OCc1nc2ccsc2c(=O)[nH]1	none (no result: CHX counter, LmPK inhibitor, Giardia FBPA inh, Shiga inhibitor)
CC(C)C(=O)NC(=S)Nc1ccccc1N1CCN(C(=O)c2ccc(Cl)cc2)CC1	CHX counter 32
Cc1ccccc1C(=O)Nc1cccc(C(=O)OCc2cc(=O)n3c(C)csc3n2)c1	none (no result: RE007 growth inh, CHX counter, LmPK inhibitor, Giardia FBPA inh, Shiga inhibitor)
Cc1ccc(C(O)c2nc3ccccc3n2C)cc1 (centres undefined)	none
CC(=C/c1ccccc1)/C=N/NC(=O)c1cnccn1	CHX counter 30, Shiga inhibitor 51
CCOc1cccc(-c2nc3cc(C)ccc3o2)c1	CHX counter 31, LmPK inhibitor inconclusive
COc1ccc(-c2cc(C(=O)N3CCN(C(c4ccccc4)c4ccccc4)CC3)no2)cc1OC	none
COc1ccccc1N1C(=O)c2ccc(C(=O)Nc3ccccc3O)cc2C1=O	CHX counter 11
O=C(CN1C(=O)COc2ccc(S(=O)(=O)N3CCCCCC3)cc21)NCCc1ccccc1	none (no result: RE007 growth inh, CHX counter, LmPK inhibitor, Giardia FBPA inh, Shiga inhibitor)
O=C(CN1CCCCC1)Nc1ccc(S(=O)(=O)NC2CCCCC2)cc1	none
Cc1cc(C)n2nc(SCc3ccccc3F)nc2n1	none
O=C(CSC1=Nc2ccccc2N=C(c2ccc(F)cc2)C1)Nc1cc(F)ccc1F	none (no result: RE007 growth inh, CHX counter, LmPK inhibitor, Giardia FBPA inh, Shiga inhibitor)
O=C(N/N=C/C=C/c1ccccc1)C(O)c1ccccc1 (centres undefined)	none (no result: CHX counter, LmPK inhibitor, Giardia FBPA inh, Shiga inhibitor)
O=C(c1ccccc1-n1cccn1)N1CCc2c([nH]c3ccccc23)C1c1ccccn1 (centres undefined)	CHX counter 11
O=C(CN1CCSCC1)N/N=C/c1cccc(Cl)c1	CHX counter 15, Giardia FBPA inh inconclusive
Cc1ccc(C)c(NC(=O)N2CCCCCC2)c1	none
CCNC(=O)COc1ccc(CC)cc1	CHX counter 25, Shiga inhibitor 46
CCOC(=O)Cc1c(C)nc2cc(-c3ccc(C)cc3)[nH]n2c1=O	CHX counter 15
CCc1ccc2nc(NC(=O)c3ccc4c(=O)[nH]c(CN5CCOCC5)nc4c3)sc2c1	CHX counter 43, Shiga inhibitor 65
O=C(N/N=C/c1ccc(O)cc1)c1cc(-c2ccc3c(c2)OCO3)n[nH]1	none
COc1ccc2c(Sc3ccc(Cl)cc3)c(C(=O)N3CCCCC3)[nH]c2c1	none (no result: RE007 growth inh, CHX counter, LmPK inhibitor, Giardia FBPA inh, Shiga inhibitor)
Cc1ccc(NC(=O)Cn2c(=O)n(CCc3ccccc3)c(=O)c3c4c(sc32)CCCC4)cc1C	none (no result: RE007 growth inh, CHX counter, LmPK inhibitor, Giardia FBPA inh, Shiga inhibitor)
Cc1cc(SCC(=O)c2cccc([N+](=O)[O-])c2)nc(=O)[nH]1	CHX counter 35, Shiga inhibitor 80 (no result: Giardia FBPA inh)
CS(=O)(=O)N1CCC2(CCCN(Cc3cc(C(F)(F)F)cc(C(F)(F)F)c3)C2)CC1	none (no result: RE007 growth inh, CHX counter, LmPK inhibitor, Shiga inhibitor)
N#C/C(=C\c1ccc(O)cc1)c1nc2ccccc2o1	CHX counter 37, Shiga inhibitor 117
CCOC(=O)c1sc(NC(=O)c2ccccc2)cc1C	CHX counter 70, LmPK inhibitor inconclusive, Shiga inhibitor 122
Cc1ccc(-c2nnc(N(C)C(=O)c3ccccn3)s2)cn1	CHX counter 13
Cc1cc(C(=O)NC2CCC(C)CC2)c(C)o1 (centres undefined)	CHX counter 52, Shiga inhibitor 80 (no result: Giardia FBPA inh)
CCOC(=O)CSc1nc(=O)n2cc(C)ccc2n1	CHX counter 17
CCC(=O)OCCCCCCOc1ccc(C(=O)O)cc1	none
CCC(=O)Nc1ccc2nc(SCc3ccccc3)sc2c1	none (no result: RE007 growth inh, CHX counter, LmPK inhibitor, Giardia FBPA inh, Shiga inhibitor)
CC1Cc2ccccc2N1C(=O)CCn1c(=O)sc2ccccc21 (centres undefined)	CHX counter 12
O=C(N=C1SC2CS(=O)(=O)CC2N1c1ccc(F)c(Cl)c1)C1CCCO1 (centres undefined)	none (no result: Giardia FBPA inh)
CC1CCCN(C(=O)c2ccc3c(c2)OCO3)C1 (centres undefined)	none
COc1cccc(C2=CC(c3cccs3)n3nnnc3N2)c1 (centres undefined)	CHX counter 41, Shiga inhibitor 48
O=C(NCc1ccccc1)c1n[nH]nc1-c1ccccc1O	CHX counter 18
CCOC(=O)c1ccc(NC(=O)CN2C(=O)CSC(C)C2=O)cc1 (centres undefined)	CHX counter 13
C=CCn1c(=NC(=O)c2cccs2)sc2cccc(OC)c21	CHX counter 28.2, Shiga inhibitor 52.8
CCc1ccccc1NC(=O)CSc1nnc(-c2ccc(OC)cc2)s1	none (no result: RE007 growth inh, CHX counter, LmPK inhibitor, Giardia FBPA inh, Shiga inhibitor)
C/C(=N\Nc1ccc(C(F)(F)F)cn1)c1ccc(S(=O)(=O)NCc2ccco2)cc1	CHX counter 72, Shiga inhibitor 121
CNC(=O)c1c(NC(=O)c2cccc(C)c2)sc2c1CCC2	CHX counter 32, Shiga inhibitor 71
Cc1cc(C)cc(NC(=O)NCCc2c(C)nn(C)c2C)c1	none (no result: RE007 growth inh, CHX counter, LmPK inhibitor, Giardia FBPA inh, Shiga inhibitor)
COc1cc2c3nc4n(c(=O)c3n(CC(=O)NCC3CCCO3)c2cc1OC)CCS4 (centres undefined)	none
Cc1ccc(S(=O)(=O)c2nc(-c3cccc(C)c3)oc2N2CCN(c3ccccc3)CC2)cc1	none (no result: RE007 growth inh, CHX counter, LmPK inhibitor, Giardia FBPA inh, Shiga inhibitor)
CN(C)S(=O)(=O)c1cccc(COC(=O)CN2C(=O)NC3(CCCC3)C2=O)c1	none (no result: Giardia FBPA inh)
O=C(CN1CCCC1)Nc1nnc(-c2cccs2)s1	CHX counter 28, Shiga inhibitor 89
Cc1ccc(C)c(Cn2c3ccccc3c3cnn(CC(=O)NC(C)c4ccccc4)c(=O)c32)c1 (centres undefined)	none (no result: RE007 growth inh, CHX counter, LmPK inhibitor, Giardia FBPA inh, Shiga inhibitor)
O=S(=O)(c1ccc(Nc2ccc(-c3ccc4c(c3)OCCO4)nn2)cc1)N1CCCC1	CHX counter 54.2
CCOc1ccc(N(CCCCO)C(=S)NC(=O)c2ccc(C)c(Br)c2)cc1	none
O=C1NC(=O)C2(CCCCCC2)N1	none (no result: CHX counter, LmPK inhibitor, Giardia FBPA inh, Shiga inhibitor)
